# Assay results as given in PubChem BioAssay (NCI).
# About 79,000 compounds went through this panel and 15% of them were active in at least one assay; those are over-represented in the sample as a whole. Unmarked numbers belong to inactive results. The source made the active and inactive calls. Rule as the data show it: active = growth inhibition above about 70%; inactive = the rest.
# What was measured:
# [1] = NCI Yeast Anticancer Drug Screen. Data for the rad52 strain (AID 147);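 also: 0% = growth of vehicle-treated control cultures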; conditions: S. cerevisiae rad52 mutant growth inhibition, stronger effect = higher value
# How it was run: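 The repair-mutant yeast strain was incubated with compounds, then growth was read and inhibition derived relative to vehicle.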
# [2] = NCI Yeast Anticancer Drug Screen. Data for the wt1 strain (AID 149);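 also: 0% = growth of vehicle-treated wt1 cultures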; conditions: S. cerevisiae wt1 strain (SPY 50644) growth inhibition, stronger effect = higher value
# How it was run: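 The wt1 strain was treated with compounds, and growth was compared with vehicle-treated cultures to give inhibition.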
# [3] = NCI Yeast Anticancer Drug Screen. Data for the rad50EPP+ strain (AID 151);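 also: 0% = growth of vehicle-treated control cultures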; conditions: S. cerevisiae rad50 mutant strain, stronger effect = higher value
# How it was run: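 Vehicle-normalised growth inhibition; rad50EPP+ yeast strain, altered in DNA damage repair, compound-treated.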
# [4] = NCI Yeast Anticancer Drug Screen. Data for the mgt1 strain (AID 153); conditions: S. cerevisiae mgt1 mutant growth inhibition, stronger effect = higher value
# How it was run: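 Vehicle-normalized growth inhibition is determined in mgt1 yeast, a strain selected for a defined alteration in DNA repair or cell cycle control.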
# [5] = NCI Yeast Anticancer Drug Screen. Data for the rad50 strain (AID 155);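 also: 0% = growth of vehicle-only cultures of the same strain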; conditions: S. cerevisiae rad50 strain growth inhibition, stronger effect = higher value
# How it was run: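 Cells are treated with compound, grown, and their growth is then scored against vehicle-only cultures of the same repair-deficient yeast strain.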
# [6] = NCI Yeast Anticancer Drug Screen. Data for the mec2-1 strain (AID 157); conditions: S. cerevisiae mec2-1 strain, stronger effect = higher value
# How it was run: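 Mutant yeast (mec2-1) grown with compound; growth inhibition relative to vehicle control reported.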
# [7] = NCI Yeast Anticancer Drug Screen. Data for the rad14 strain (AID 159);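 also: 0% = growth of vehicle-treated control cultures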; conditions: S. cerevisiae rad14 strain growth inhibition, stronger effect = higher value
# How it was run: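 Readout: yeast growth inhibition, referenced to vehicle-only cultures. Strain bears a defined alteration in DNA damage repair.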
# [8] = NCI Yeast Anticancer Drug Screen. Data for the sgs1 mgt1 strain (AID 161);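 also: 0% = growth of cultures given vehicle only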; conditions: S. cerevisiae sgs1 mgt1 strain, stronger effect = higher value
# How it was run: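 Yeast cells carrying a defined DNA-repair defect were exposed to test compounds. Growth inhibition was measured relative to vehicle-treated controls.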
# [9] = NCI Yeast Anticancer Drug Screen. Data for the CLN2oe strain (AID 163);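 also: 0% = growth of vehicle-only control cultures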; conditions: S. cerevisiae CLN2oe strain, stronger effect = higher value
# How it was run: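 Compounds are applied to yeast harbouring a defined cell-cycle control change; reduced growth compared with vehicle-treated controls gives the value.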
# [10] = NCI Yeast Anticancer Drug Screen. Data for the cln2 rad14 strain (AID 165);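 also: 0% = growth equal to vehicle treated cultures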; conditions: S. cerevisiae cln2 rad14 strain, stronger effect = higher value
# How it was run: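 Readout is yeast growth inhibition versus vehicle-treated controls, using a strain with cln2 and rad14 alterations exposed to compound.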
# [11] = NCI Yeast Anticancer Drug Screen. Data for the bub3 strain (AID 167); conditions: S. cerevisiae bub3 mutant strain, stronger effect = higher value
# How it was run: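 Part of a panel of yeast mutants defective in DNA damage repair or cell cycle regulation. Each strain is grown with compound, and inhibition is calculated relative to solvent-treated cultures.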
# [12] = NCI Yeast Anticancer Drug Screen. Data for the wt2 strain (AID 169);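 also: 0% = growth of vehicle-treated yeast cultures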; conditions: S. cerevisiae wt2 strain growth inhibition, stronger effect = higher value
# How it was run: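 Against vehicle-treated controls, the growth of yeast exposed to each compound was compared, and the inhibition was recorded.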
# [13] = NCI Yeast Anticancer Drug Screen. Data for the mlh1 strain (AID 171);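 also: 0% = growth of vehicle-treated control cultures of the same strain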; conditions: S. cerevisiae mlh1 strain growth inhibition, stronger effect = higher value
# How it was run: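 Measured: yeast growth. Reference: vehicle-treated controls. Organism: strain with a defined alteration affecting DNA damage repair or cell cycle control, treated with compound.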
# [14] = NCI Yeast Anticancer Drug Screen. Data for the mlh1 rad18 strain (AID 175); conditions: S. cerevisiae mlh1 rad18 strain growth inhibition, stronger effect = higher value
# How it was run: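 Genetically defined yeast (DNA repair-deficient) exposed to compounds; growth inhibition determined relative to vehicle.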
# [15] = NCI Yeast Anticancer Drug Screen. Data for the rad18 strain (AID 177); conditions: S. cerevisiae rad18 mutant growth inhibition, stronger effect = higher value
# How it was run: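 Vehicle-treated cultures served as the baseline for scoring compound-induced growth inhibition in DNA-repair-mutant yeast.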
# [16] = at 5.0 µM (retest, dose inferred, filed as 0.5)
# [17] = at 50.0 µM (retest, dose inferred, filed as 5.0)
smiles,measurement,setting,value
N#CC(=S)Nc1cccc(Cl)c1,growth inhibition,[1]; at 1.2 µM,3%
same,growth inhibition,[1]; at 3.7 µM,1%
same,growth inhibition,[1]; at 11.0 µM,10%
same,growth inhibition,[1]; at 33.0 µM,26%
same,growth inhibition,[1]; at 100.0 µM,50%
same,growth inhibition,[2]; at 1.2 µM,7%
same,growth inhibition,[2]; at 3.7 µM,10%
same,growth inhibition,[2]; at 11.0 µM,23%
same,growth inhibition,[2]; at 33.0 µM,31%
same,growth inhibition,[2]; at 100.0 µM,41%
same,growth inhibition,[3]; at 1.2 µM,-12%
same,growth inhibition,[3]; at 3.7 µM,2%
same,growth inhibition,[3]; at 11.0 µM,10%
same,growth inhibition,[3]; at 33.0 µM,25%
same,growth inhibition,[3]; at 100.0 µM,46%
same,growth inhibition,[4]; at 1.2 µM,2%
same,growth inhibition,[4]; at 3.7 µM,15%
same,growth inhibition,[4]; at 11.0 µM,24%
same,growth inhibition,[4]; at 33.0 µM,42%
same,growth inhibition,[4]; at 100.0 µM,76% (active)
same,growth inhibition,[5]; at 1.2 µM,5%
same,growth inhibition,[5]; at 3.7 µM,8%
same,growth inhibition,[5]; [16],39%
same,growth inhibition,[5]; at 11.0 µM,3%
same,growth inhibition,[5]; at 33.0 µM,18%
same,growth inhibition,[5]; [17],82% (active)
same,growth inhibition,[5]; at 50.0 µM,46.9%
same,growth inhibition,[5]; at 100.0 µM,51%
same,growth inhibition,[6]; at 1.2 µM,28%
same,growth inhibition,[6]; at 3.7 µM,19%
same,growth inhibition,[6]; [16],19%
same,growth inhibition,[6]; at 11.0 µM,33%
same,growth inhibition,[6]; at 33.0 µM,28%
same,growth inhibition,[6]; [17],64%
same,growth inhibition,[6]; at 50.0 µM,57%
same,growth inhibition,[6]; at 100.0 µM,80% (active)
same,growth inhibition,[7]; at 1.2 µM,2%
same,growth inhibition,[7]; at 3.7 µM,-6%
same,growth inhibition,[7]; at 11.0 µM,9%
same,growth inhibition,[7]; at 33.0 µM,35%
same,growth inhibition,[7]; at 100.0 µM,79% (active)
same,growth inhibition,[8]; [16],28%
same,growth inhibition,[8]; [17],68%
same,growth inhibition,[8]; at 50.0 µM,66.7%
same,growth inhibition,[9]; at 1.2 µM,8%
same,growth inhibition,[9]; at 3.7 µM,28%
same,growth inhibition,[9]; at 11.0 µM,17%
same,growth inhibition,[9]; at 33.0 µM,43%
same,growth inhibition,[9]; at 100.0 µM,54%
same,growth inhibition,[10]; [16],8%
same,growth inhibition,[10]; [17],27%
same,growth inhibition,[10]; at 50.0 µM,17.6%
same,growth inhibition,[11]; at 1.2 µM,12%
same,growth inhibition,[11]; at 3.7 µM,7%
same,growth inhibition,[11]; [16],26%
same,growth inhibition,[11]; at 11.0 µM,2%
same,growth inhibition,[11]; at 33.0 µM,41%
same,growth inhibition,[11]; [17],63%
same,growth inhibition,[11]; at 50.0 µM,51.3%
same,growth inhibition,[11]; at 100.0 µM,67%
same,growth inhibition,[12]; at 1.2 µM,2%
same,growth inhibition,[12]; at 3.7 µM,5%
same,growth inhibition,[12]; at 11.0 µM,-22%
same,growth inhibition,[12]; at 33.0 µM,31%
same,growth inhibition,[12]; at 100.0 µM,94% (active)
same,growth inhibition,[13]; at 1.2 µM,2%
same,growth inhibition,[13]; at 3.7 µM,7%
same,growth inhibition,[13]; at 11.0 µM,26%
same,growth inhibition,[13]; at 33.0 µM,43%
same,growth inhibition,[13]; at 100.0 µM,78% (active)
same,growth inhibition,[14]; [16],64%
same,growth inhibition,[14]; [17],86% (active)
same,growth inhibition,[14]; at 50.0 µM,88.4% (active)
same,growth inhibition,[15]; at 1.2 µM,1%
same,growth inhibition,[15]; at 3.7 µM,12%
same,growth inhibition,[15]; at 11.0 µM,23%
same,growth inhibition,[15]; at 33.0 µM,37%
same,growth inhibition,[15]; at 100.0 µM,58%
